The record followed here is PubChem BioAssay (NCI).

SMILES strings stand for the structures. About 83,000 compounds went through this panel and 20% of them were active in at least one assay; those are over-represented in the sample as a whole.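 The endpoint reported here, percent growth, reads 100 for growth as untreated, 0 for no net growth and -100 for all cells dead.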 Unmarked numbers belong to inactive results. The source made the active and inactive calls. How the source made its calls: active means growth percent below 10; inactive means the rest.

Some test systems named below: NCI-H23 lung; NCI-H226 lung; NCI-H322M lung; HOP-62 NSCLC; NCI-H460 lung; HOP-92 NSCLC; NCI-H522 lung; A549/ATCC NSCLC; 786-0 renal; COLO 205 colon.
Experiment in all cases: NCI-60 one-dose screen, 48 h (100 = growth as untreated, 0 = no growth, -100 = all killed)
Common to all, as to conditions: 10 µM

Take `Cc1ccc2nc(-c3ccc(-c4nnc(SCC(=O)Nc5ccc(Br)cc5)o4)cc3)[nH]c2c1`: the growth in the test with NCI-H23 lung was 50.3%; with NCI-H226 lung it was 62.1%; in the test with NCI-H322M lung it was 80.7%; in the test with HOP-62 NSCLC, 72.9%; with NCI-H460 lung, 14.4%; in the test with HOP-92 NSCLC, 91.9%. The growth was 62.6% in the test on NCI-H522 lung, 89.5% in the test on A549/ATCC NSCLC, 84.6% with 786-0 renal and 87.3% with COLO 205 colon.

For the molecule `CN(C)c1ccc(/C=C/c2nc3ccccc3c(=O)n2CC(=O)Nc2ccc(Cl)cc2)cc1`, the growth in the test with NCI-H23 lung was 67.2%; with NCI-H226 lung, 2.45% (active); in the test with NCI-H322M lung, 61.7%; in the test on HOP-62 NSCLC it was 25.4%; in the test with NCI-H460 lung, 44.6%; with HOP-92 NSCLC, -13.6% (active). The growth with NCI-H522 lung was 77.9%; in the test with A549/ATCC NSCLC it was 43.8%; in the test on 786-0 renal, 27.8%; in the test with COLO 205 colon, 57.3%.

Consider `O=C(Cn1nc(-c2ccccc2)ccc1=O)NNC(=S)NC1CCCCC1`, for which the growth with NCI-H23 lung was 105%; in the test with NCI-H226 lung, 105%; in the test with NCI-H322M lung, 99.6%; in the test with HOP-62 NSCLC it was 104%; in the test on NCI-H460 lung it was 136%; with HOP-92 NSCLC it was 116%. Besides, the growth is 104% in the test with NCI-H522 lung, 114% in the test with A549/ATCC NSCLC, 105% in the test on 786-0 renal and 135% in the test with COLO 205 colon.

On to `O=S(=O)(Nc1ncccn1)c1ccc(-n2c(-c3ccccc3)nc(-c3ccccc3)c2-c2ccccc2)cc1`, for which the growth in the test with NCI-H23 lung is 95.4%; in the test on NCI-H226 lung, 87.8%; in the test on NCI-H322M lung, 96.4%; with HOP-62 NSCLC it was 100%; in the test with NCI-H460 lung it was 88.1%; in the test on HOP-92 NSCLC it was 109%. Further, the growth in the test with NCI-H522 lung was 94.4%; in the test on A549/ATCC NSCLC it was 89.7%; in the test with 786-0 renal, 88%; in the test with COLO 205 colon, 130%.

For `Cc1nn(-c2ccccc2)c2ncn(CC(=O)N/N=C/c3c[nH]c4ccccc34)c(=O)c12`, the growth in the test with NCI-H23 lung was 95.4%; in the test on NCI-H226 lung it was 93.1%; in the test with NCI-H322M lung, 93.5%; in the test on HOP-62 NSCLC, 95.6%; with NCI-H460 lung, 92.9%; in the test on HOP-92 NSCLC it was 80.5%. Moreover, the growth in the test with NCI-H522 lung was 89%; in the test with A549/ATCC NSCLC it was 85.4%; with 786-0 renal, 88%; in the test with COLO 205 colon it was 109%.

Consider `COc1ccc(CN2[C@@H](C(=O)NCc3ccc(C(=O)NO)cc3)Cc3c([nH]c4ccccc34)[C@@H]2C)cc1`, for which the growth in the test on NCI-H23 lung is 15.2%; with NCI-H226 lung, 45.8%; with NCI-H322M lung, 30.5%; with HOP-62 NSCLC, 37.7%; in the test with NCI-H460 lung, 11.7%; in the test with HOP-92 NSCLC, 2.77% (active). Also, the growth with NCI-H522 lung is -5.15% (active); in the test on A549/ATCC NSCLC, 41.6%; in the test on 786-0 renal, 39.7%; in the test on COLO 205 colon, -12.6% (active).

Take `COc1cc2c(c(OC)c1OC)C(=O)CC(c1cccc(NC(=O)c3cccc(N)c3)c1)O2` (stereo not given): the growth in the test with NCI-H23 lung was 91.1%; in the test with NCI-H226 lung, 86.7%; in the test on NCI-H322M lung, 91%; in the test with HOP-62 NSCLC, 100%; in the test on NCI-H460 lung it was 79.2%; in the test with HOP-92 NSCLC it was 74%. Also, the growth with NCI-H522 lung is 61%; with A549/ATCC NSCLC it was 85.3%; in the test on 786-0 renal, 91.9%; in the test on COLO 205 colon it was 102%.

In the case of `O=C1NC(=NC23CC4CC(CC(C4)C2)C3)N/C1=C\c1ccc2ncoc2c1`, the growth in the test with NCI-H23 lung was -49.7% (active); in the test with NCI-H226 lung, 21.4%; in the test with NCI-H322M lung it was 3.73% (active); in the test on HOP-62 NSCLC, 13.2%; in the test on NCI-H460 lung, 13.7%; with HOP-92 NSCLC, 15.3%. Further, the growth in the test with NCI-H522 lung is -17.3% (active); in the test on A549/ATCC NSCLC it was 10%; in the test on 786-0 renal it was 14.4%; with COLO 205 colon it was -34.4% (active).

In the case of `COc1cccc(COc2ccc(/C=C3\Oc4cc(O)ccc4C3=O)cc2)c1`, the growth with NCI-H23 lung is 46.7%; with NCI-H226 lung it was 51.3%; in the test on NCI-H322M lung, 89.4%; with HOP-62 NSCLC, 17.6%; in the test with NCI-H460 lung it was 27.4%; with HOP-92 NSCLC, 16.3%. Also, the growth in the test on NCI-H522 lung is 35.9%; in the test on A549/ATCC NSCLC it was 71.4%; in the test with 786-0 renal it was -58% (active); in the test on COLO 205 colon, 113%.

With `C=C1CCC2C3(C)COC(c4c(F)cccc4F)OC3CCC2(C)C1CC(O)C1=CCOC1=O` (stereo not given), the growth was 83.5% with NCI-H23 lung; 79.3% with NCI-H226 lung; 108% in the test with NCI-H322M lung; 86% in the test on HOP-62 NSCLC; 89.2% with NCI-H460 lung; 55.4% in the test with HOP-92 NSCLC. Further, the growth in the test with NCI-H522 lung was -33.8% (active); in the test on A549/ATCC NSCLC, 71.9%; in the test with 786-0 renal it was 19.1%; in the test on COLO 205 colon, 42.4%.

Consider `C/C(=N\N=C\c1ccc(N(C)C)cc1)c1ccc2c(c1)Nc1ccccc1S2`, for which the growth is 31.4% in the test on NCI-H23 lung; 16.8% in the test with NCI-H226 lung; 79.5% in the test with NCI-H322M lung; 62.2% in the test with HOP-62 NSCLC; 25% with NCI-H460 lung; 59.5% with HOP-92 NSCLC. For the same molecule, the growth in the test with NCI-H522 lung is 48.5%; in the test on A549/ATCC NSCLC it was 50.5%; with 786-0 renal, 67.5%; in the test with COLO 205 colon it was 60.4%.

In the case of `Cc1ccc(-c2cc(-c3cc4ccccc4nc3Cl)[nH]c(=S)n2)cc1`, the growth with NCI-H23 lung is 71.5%; in the test with NCI-H226 lung, 74.2%; with NCI-H322M lung, 81.7%; in the test with HOP-62 NSCLC it was 90.1%; in the test on NCI-H460 lung, 83.3%; in the test on HOP-92 NSCLC, 44.7%. Besides, the growth in the test on NCI-H522 lung was 37.8%; in the test with A549/ATCC NSCLC, 85.5%; in the test with 786-0 renal it was 74.3%; in the test with COLO 205 colon, 89.5%.

For the molecule `COc1ccc(-c2ccc(/C=N/NC(=O)c3[nH]c4ccc(Br)cc4c3-c3ccccc3)s2)cc1`, the growth with NCI-H23 lung was 68.8%; with NCI-H226 lung it was 105%; in the test on NCI-H322M lung, 92.3%; with HOP-62 NSCLC, 96.1%; with NCI-H460 lung it was 27.7%; in the test with HOP-92 NSCLC, 120%. For the same molecule, the growth in the test with NCI-H522 lung was 82.9%; with A549/ATCC NSCLC it was 71.9%; in the test on 786-0 renal, 112%; in the test on COLO 205 colon, 97.6%.
